Measured values from PubChem BioAssay (NCI).
Values joined by “and” are separate entries in the source; they are usually repeats but may differ in a detail not shown here. Identical values can stand only once. About 83,000 compounds went through this panel and 20% of them were active in at least one assay; those are over-represented in the sample as a whole.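 Testing used 96-well plates and a 48-hour single-concentration exposure. Example: -40 means 40% of the starting cells died.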 Active and inactive are the calls of the source. Rule for the calls: active = growth percent below 10; inactive = the rest.

Key:
Assay in all cases: NCI-60 one-dose screen, 48 h (100 = growth as untreated, 0 = no growth, -100 = all killed)
Conditions in all cases: 10 µM unless noted
[1] = tested on: NCI-H226 lung
[2] = tested on: NCI-H322M lung
[3] = tested on: NCI-H460 lung
[4] = tested on: HOP-92 NSCLC
[5] = tested on: NCI-H522 lung
[6] = tested on: A549/ATCC NSCLC
[7] = tested on: 786-0 renal
[8] = tested on: COLO 205 colon
[9] = tested on: HOP-62 NSCLC

Structure (SMILES) | growth [1] | growth [2] | growth [3] | growth [4] | growth [5] | growth [6] | growth [7] | growth [8] | growth [9]
CC(=O)C(/C=N/C(N)=O)=C(/C)O | 111% (inactive) | 113% (inactive) | 116% (inactive) | 119% (inactive) | 99.6% (inactive) | 99.6% (inactive) | 104% (inactive) | 120% (inactive) | 
O=[N+]([O-])c1ccccc1/C=N\Nc1ccccc1 | 89.4% (inactive) and 97.8% (inactive) | 86.5% (inactive) and 78.3% (inactive) | 91.2% (inactive) and 97.4% (inactive) | 72.2% (inactive) | 68.2% (inactive) and 62.3% (inactive) | 81.4% (inactive) and 81.6% (inactive) | 86.6% (inactive) and 101% (inactive) | 94.4% (inactive) and 105% (inactive) | 90% (inactive) and 90.6% (inactive)
CC(C)Cc1ccc(C(C)C(=O)NCc2ccc(Cn3c(=O)sn(CCCCl)c3=O)cc2)cc1 (stereo unspecified) | 106% (inactive) and 32.6% (inactive) | 101% (inactive) and 73.9% (inactive) | 105% (inactive) and 40.2% (inactive) | 105% (inactive) and -77.6% (active) | 85.5% (inactive) and -52.3% (active) | 101% (inactive) and -20.1% (active) | 101% (inactive) and -71.6% (active) | 66.8% (inactive) and -65% (active) | 105% (inactive) and -38.5% (active)
CCCCCCCCCCCCOc1ccccc1C=O | 95.4% (inactive) | 114% (inactive) | 102% (inactive) |  | 91.3% (inactive) | 93.3% (inactive) | 109% (inactive) | 109% (inactive) | 85.3% (inactive)
CN(C)CCC(=O)c1ccc(Cl)cc1 | 99.3% (inactive) and 110% (inactive) | 110% (inactive) and 116% (inactive) | 113% (inactive) and 114% (inactive) | 86.4% (inactive) and 124% (inactive) | 79.8% (inactive) and -84.6% (active) | 109% (inactive) and 107% (inactive) | 104% (inactive) and 106% (inactive) | 121% (inactive) and 118% (inactive) | 
CC12CCC(CC1)C(C)(C)O2 | 104% (inactive) | 101% (inactive) | 118% (inactive) | 105% (inactive) | 95% (inactive) | 102% (inactive) | 94.5% (inactive) | 110% (inactive) | 
Cc1cc(O)c(C(C)C)cc1S(=O)(=O)O (tested in a mixture with another compound) | 89% (inactive) and 43.4% (inactive) and 93.8% (inactive) | 90.7% (inactive) and 24.7% (inactive) and 93.4% (inactive) | 99.1% (inactive) and 1.34% (active) and 108% (inactive) | 89.5% (inactive) and 6.59% (active) and 77.8% (inactive) | 88.5% (inactive) and -20.5% (active) | 90.1% (inactive) and 8.67% (active) and 102% (inactive) | 87.2% (inactive) and 13% (inactive) and 116% (inactive) | 124% (inactive) and -63.7% (active) and 103% (inactive) | 77.5% (inactive) and 33.1% (inactive) and 106% (inactive)
S=C(S)N1CCCC1 | 108% (inactive) and 111% (inactive) | 107% (inactive) and 97.7% (inactive) | 62.2% (inactive) | 91.9% (inactive) and 88% (inactive) | 8.09% (active) and -11.7% (active) | 70.6% (inactive) and 58.4% (inactive) | 103% (inactive) and 106% (inactive) | 60.7% (inactive) and 49.9% (inactive) | 124% (inactive) and 100% (inactive)
COc1ccc2ccccc2c1/C=N/N1CCCCC1 | 102% (inactive) | 105% (inactive) | 109% (inactive) | 67.8% (inactive) | 86.9% (inactive) | 95.7% (inactive) | 96.1% (inactive) | 102% (inactive) | 101% (inactive)
O=C(CN1CCOCC1)N1CCOCC1 | 105% (inactive) and 113% (inactive) | 92% (inactive) and 110% (inactive) | 111% (inactive) and 114% (inactive) | 75.3% (inactive) | 75.3% (inactive) and 101% (inactive) | 103% (inactive) | 102% (inactive) and 108% (inactive) | 115% (inactive) and 105% (inactive) | 106% (inactive) and 112% (inactive)
